Calls of active or inactive are those of the source. Unless noted, the rule behind the calls is not given here.

Experiment [1] concerns Wnt5a (protein binding on small-molecule microarray). As to the kind of experiment: small molecules binding Wnt5a protein – biophysical, small-molecule microarray, 635/667 nm fluorescence, primary screen (AID 1142).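 Note: fluorescence read at 667 nm with signal to noise per printed feature.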 Particulars: 635 nm fluorescence, higher = more signal.
The nature of experiment [2]: ATP-based viability of Huh7 replicon cells – cell-based, CellTiter-Glo luminescence, basal, 48 h, cytotoxicity control for HCV replication inhibitor project, primary screen (AID 1143).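 Note: Huh7 hepatoma cells carrying a hepatitis C replication reporter with no stimulus; test concentration not given here.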 Particulars: higher = more signal, called active from +8 up or from −8 down. On the technique in general: A replicon is a self-replicating genome or part of one, used to study replication in cells.

The nature of experiment [3]: Pseudomonas biofilm growth suppression – PAO1 strain, BacTiter-Glo luminescence, LB-PBS, primary screen (AID 1144). Particulars: P. aeruginosa PAO1 biofilm, 12 h, higher = more signal.
Experiment [4] is described as follows: basal CRE-LacZ reporter activity in PC12 – cell-based, unstimulated, primary screen (AID 1145). Particulars: no forskolin, luminescence, 4.5 h, higher = more signal, called active from +8 up or from −8 down.
A short description of experiment [5]: forskolin-driven CRE-LacZ activity in PC12 – cell-based, CRE-LacZ reporter, forskolin-stimulated, primary screen (AID 1146).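 Note: PC12 cells with 6xCRE LacZ reporter stimulated by forskolin 10 µM; beta-galactosidase reporter signal reflecting CREB driven transcription.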 Particulars: luminescence, 4.5 h, higher = more signal, called active from +8 up or from −8 down.
The target of experiment [6] is Streptavidin (Streptomyces avidinii) (UniProt P22629). The experiment can be described thus: compounds binding control protein streptavidin – biophysical, small-molecule microarray, 635/667 nm fluorescence, artefact control for SMM compound annotation, primary screen (AID 1147).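 Note: signal reflects streptavidin binding to arrayed compounds as a control protein.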 Conditions: higher = more signal.
Experiment [7] is described as follows: probe aInhba binding on compound microarray – biochemical, small-molecule microarray, 635/667 nm fluorescence, primary screen (AID 1148).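 Note: score merges 667nm spot fluorescence with signal-to-noise for antibody binding to printed compounds.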 Conditions: higher = more signal.
In experiment [8] the target is Torsin-1A (Homo sapiens) (UniProt O14656). The experiment can be described thus: TOR1A wild-type binding on microarray – cell lysate, small-molecule microarray, lysate, 635/667 nm, primary screen (AID 1149). Particulars: COS7 hTOR1A-WT lysate, 635 nm fluorescence, higher = more signal.
Experiment [9] shares this target. As to the kind of experiment: torsin A mutant lysate binding on microarrays – cell lysate, small-molecule microarray, COS7 lysate, 635/667 nm fluorescence, primary screen (AID 1150).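 Note: score pools 667 nm emission and signal to noise measuring lysate protein binding.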 Conditions: COS7 hTOR1A mutant lysate, 635 nm fluorescence, higher = more signal.
Experiment [10] relates to Sonic hedgehog protein (Shh). The experiment can be described thus: Sonic hedgehog microarray binding compounds – biochemical, small-molecule microarray, 635/667 nm fluorescence, primary screen (AID 1151).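 Note: Shh protein binding to compounds spotted on small-molecule microarray slides; score combines spot fluorescence intensity with signal-to-noise across triplicate slides.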 Particulars: 635 nm fluorescence, higher = more signal.

Streptavidin (Streptomyces avidinii), sequence (P22629 whole entry, looked up): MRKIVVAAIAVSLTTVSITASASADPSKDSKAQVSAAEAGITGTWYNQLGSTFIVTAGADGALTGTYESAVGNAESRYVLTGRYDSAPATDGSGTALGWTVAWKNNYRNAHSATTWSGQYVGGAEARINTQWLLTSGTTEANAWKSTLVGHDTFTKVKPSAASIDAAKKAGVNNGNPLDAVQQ
Torsin-1A (Homo sapiens), sequence (O14656 whole entry, looked up): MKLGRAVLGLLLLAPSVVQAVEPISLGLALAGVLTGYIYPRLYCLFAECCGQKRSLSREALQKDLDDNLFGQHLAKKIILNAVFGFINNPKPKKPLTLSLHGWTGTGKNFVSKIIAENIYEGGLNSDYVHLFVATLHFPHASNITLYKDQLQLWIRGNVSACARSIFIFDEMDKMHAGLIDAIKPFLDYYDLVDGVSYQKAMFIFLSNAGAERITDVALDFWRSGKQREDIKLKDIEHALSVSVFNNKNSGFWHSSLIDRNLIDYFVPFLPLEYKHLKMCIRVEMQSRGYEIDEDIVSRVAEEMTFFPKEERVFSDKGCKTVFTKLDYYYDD

`COC(=O)C[C@H]1O[C@@]2(C[C@@H]1[Si](C)(C)C)C(=O)N(C)c1ccccc12`: the composite z-score in experiment [1] is 0.0074; in [6], 0.327; in experiment [7], -0.0468; in experiment [8], 0.185; in experiment [9] it was 0.117; in [10], 1.44. Further, the z-score in [2] was -1.43 (inactive); in experiment [3], -0.355 (inactive); in experiment [4], 2.3 (inactive); in [5], -0.923 (inactive).

Turning to `C=CCOC(=O)[C@H]1[C@@H]2C(=O)O[C@@H](c3ccccc3)[C@@H](c3ccccc3)N2[C@@H](c2ccc(OCCOC(=O)[C@@H]3C[C@@H]4C(=O)N[C@@H](CCCC[N+](C)(C)C)C(=O)N4[C@@H]3c3ccc(O)cc3)cc2)[C@]12C(=O)Nc1ccc(I)cc12`, the composite z-score came out at 1.02 in [1]; 0.0756 in experiment [6]; 0.632 in [7]; 1.16 in [8]; 1.57 in [9]; 2.05 in experiment [10]. Besides, the z-score was -0.56 (inactive) in experiment [2], 0.201 (inactive) in experiment [3], 0.553 (inactive) in experiment [4] and 1.07 (inactive) in experiment [5].

Turning to `CC(C)(C)N1CC=CC23O[C@@H]4/C=C\CCCOC(=O)C4[C@H]2C(=O)N(CCCCCO)[C@@H]3C1=O` (stereo not given in full), the composite z-score is -0.552 in [1]; -0.573 in [6]; -0.258 in experiment [7]; -0.185 in experiment [8]; -1.33 in [9]; -0.58 in [10]. Further, the z-score in [2] was -0.0495 (inactive); in experiment [3] it was 1.27 (inactive); in [4], 0.191 (inactive); in experiment [5], -0.311 (inactive).

For `C=CCC(OC(C)=O)[C@@H]1[C@@H](N(Cc2cc3ccccc3o2)C(=O)c2cccc3ccccc23)c2cc(OCCCO)ccc2N1C(=O)c1ccc2ccccc2n1` (stereo not given in full), the composite z-score in [1] was 0.0394; in experiment [6] it was 0.0002; in experiment [7], -0.0131; in [8] it was 0.866; in experiment [9], -0.661; in [10], 0.151. Also, the z-score in [2] is -1.35 (inactive); in experiment [3], -0.399 (inactive); in [4], 2.6 (inactive); in experiment [5], -0.273 (inactive).

As to `COc1ccc(C(O)C2C=CC3C(=O)N(c4ccccc4)C(=O)C3N2Nc2ccc(C#N)cc2)cc1OCc1ccccc1` (stereo not given), the composite z-score is 0.512 in experiment [1]; 1.65 in [6]; 0.274 in experiment [7]; 0.056 in experiment [8]; 1.12 in experiment [9]; -0.189 in experiment [10]. For the same compound, the z-score was 0.0667 (inactive) in experiment [2], -0.753 (inactive) in experiment [3], 1.39 (inactive) in experiment [4] and 0.338 (inactive) in [5].

Turning to `O=C1c2ccccc2[C@@]2(Cc3ccccc3N(Cc3ccccc3)C2=O)[C@H](c2ccc(CO)cc2)N1Cc1ccccc1Cl`, the composite z-score is -0.131 in [1]; -0.463 in experiment [6]; -0.13 in experiment [7]; -1.29 in experiment [8]; 0.454 in experiment [9]; -0.971 in experiment [10]. The z-score in experiment [2] is -1.35 (inactive); in [3], -1.09 (inactive); in experiment [4], -0.322 (inactive); in [5], 0.164 (inactive).

With `C[N+](C)(C)CCCCNC(=O)[C@H]1C[C@H]2C(=O)N[C@@H](Cc3ccccc3)C(=O)N2[C@H]1c1cccc(OCCO)c1`, the composite z-score in experiment [1] was 0.278; in [6] it was 0.313; in [7], 0.152; in experiment [8], 0.971; in experiment [9], 0.342; in experiment [10] it was 2.23. In addition, the z-score in experiment [2] is -0.15 (inactive); in experiment [3] it was -0.495 (inactive); in experiment [4], -0.13 (inactive); in experiment [5], -0.384 (inactive).

Regarding `CC(C)(C)N1CC=CC23O[C@@H]4/C=C\CCCOC(=O)C4[C@H]2C(=O)N(CCCO)[C@@H]3C1=O` (stereo not given in full), the composite z-score in experiment [1] is -0.285; in experiment [6], -0.773; in experiment [7], -0.0112; in experiment [8], 0.585; in experiment [9] it was 0.645; in [10] it was 0.941. Further, the z-score in [2] was 0.317 (inactive); in [3], 1.68 (inactive); in experiment [4], -0.0697 (inactive); in experiment [5], -0.764 (inactive).

Turning to `O=C(NCCN1CCOCC1)[C@@H]1c2ccccc2C(=O)N(Cc2ccc(OC(F)(F)F)cc2)[C@H]1c1ccc(CO)cc1`, the composite z-score in [1] is 0.0235; in experiment [6], -0.119; in experiment [7], -0.0762; in experiment [8], -0.282; in experiment [9] it was 0.459; in experiment [10], -0.0784. The z-score in experiment [2] is -0.281 (inactive); in experiment [3], -0.0358 (inactive); in [4] it was 0.558 (inactive); in experiment [5], 0.338 (inactive).

Consider `Cc1ccccc1C(O)C1C=CC2C(=O)N(c3ccccc3)C(=O)C2N1Nc1ccccc1` (stereo not given), for which the composite z-score is 0.719 in [1]; 1.65 in experiment [6]; 0.182 in experiment [7]; -0.241 in [8]; 0.191 in [9]; 0.442 in experiment [10]. In addition, the z-score in experiment [2] was -0.383 (inactive); in experiment [3], -1.18 (inactive); in [4], 0.0501 (inactive); in experiment [5], 0.0163 (inactive).

The record behind these values is PubChem BioAssay.
